Results reported in PubChem BioAssay (NCI).
Compounds without any hit were thinned out: in the full panel of roughly 83,000, 20% have a hit.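 48-hour exposure, single concentration, 96-well plates; percent growth endpoint where 0 means no net growth. Active: below 10.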 A number with no mark means an inactive call. Activity calls are given as the source filed them.

What follows are compounds tested on UACC-257 melanoma (assay: NCI-60 one-dose screen, 48 h (100 = growth as untreated, 0 = no growth, -100 = all killed)). Conditions: 10 µM.

Compound | growth
Cc1cc(C)c(CCc2cc(C)c(C)cc2C)cc1C | 101%
O=C1OCC2=C1C(c1ccc(Cl)c(Cl)c1)c1cc3c(cc1N2CCO)OCCO3 (stereo unspecified) | 59.9%
c1ccc2c(c1)oc1c3c(ccc12)NCCC3 | 95.4%
COC(=O)c1c(-c2ccccc2)csc1NC(=O)c1c(-c2ccccc2)noc1C | 45.5%
COc1cc(CNc2ccccc2C(=O)N2CCN(C(=O)c3cc(-c4cc(OC)c(OC)c(OC)c4)n4nc(-c5ccccc5)cc4n3)CC2)cc(OC)c1OC | 37.5%
CN1CCCNc2c(c(=O)c2=O)NCCCN(C)CCCNc2c(c(=O)c2=O)NCCCN(C)CCCNc2c(c(=O)c2=O)NCCCN(C)CCCNc2c(c(=O)c2=O)NCCCN(C)CCCNc2c(c(=O)c2=O)NCCCN(C)CCCNc2c(c(=O)c2=O)NCCCN(C)CCCNc2c(c(=O)c2=O)NCCC1 | 21.2%
COc1ccc2c(c1)C(=O)c1c-2c(OCCN2CCCCC2)nc2ccc(OC)cc12 | 32.3%
CCCCCCCCCCCCCCCCCC(=O)OCCCCCCC | 109%
COc1cc([C@@H]2c3cc4c(cc3C(Br)[C@H]3COC(=O)[C@H]23)OCO4)cc(OC)c1OC (stereo partly specified) | 16.2%
COc1ccc(Cn2c(C(N)=O)cc3c2-c2nc(N)ncc2CCC3)cc1 | 102%
CN(C)CCOc1nc2ccccc2c2c1-c1ccc(Cl)cc1C2=O | -68% (active)
CO/N=C(/C(=O)NC1C(=O)N2C(C(=O)O)=C(COC(N)=O)CSC12)c1ccco1 (stereo unspecified) | 104%
O=C(O)C(SC(C(=O)O)c1ccccc1)c1ccccc1 (stereo unspecified) | 104%
CC(=O)c1cc(Cl)ccc1O | 110%
O=C(NN1C(=O)CSC1c1ccc(Cl)cc1)c1cccnc1 (stereo unspecified) | 112%
N=C1c2nc3n(c2C(=O)c2nc4n(c21)CCCC4)CCCC3 | -6.6% (active)
CC1CC(=O)OC(C)C1 (stereo unspecified) | 111%
Oc1[nH]c2ccc(Cl)cc2c1/C=c1/ccc2c(c1)N=C(c1cc(F)cc(F)c1)N=2 | 70.5%

Compound | growth
CCN(CC)CCN1CC(=O)Nc2cc(Cl)ccc21 | 102%
CN(C)CCS(=O)(=O)CCN(C)C | 110%
FC(F)(F)c1ccc2nc(-c3nc(-c4ccccc4)n4ccccc34)[nH]c2c1 | 81.7%
O=C(O)CN1C(=O)c2cccc3cccc(c23)C1=O | 98.2%
Nc1ccn(C2CC(O)C(CO)O2)c(=O)n1 (stereo unspecified) | 113%
CCn1cc(C(=O)O)c(=O)c2cnc(N3CCCC3)nc21 | 97.2%
O=c1cc(-c2ccccc2)[nH]n1-c1nc2ccccc2[nH]1 | 75.6%
Cc1ccc(NC(=O)CSc2nc3ccccc3c(=O)n2CCc2ccccc2)c(C(=O)O)c1 | 98.1%
COc1ccc(NC(=O)CSc2nc3ccccc3c(=O)n2CCc2ccccc2)cc1 | 87.9%
C[N+](C)(C)c1ncnc2nc[nH]c12 | 91.5%
O=c1c2ccccc2nc(SCCN2CCCCC2)n1CCc1ccccc1 | 95.9%
COc1cc(NC(=O)CSc2nc3ccccc3c(=O)n2CCc2ccccc2)cc(OC)c1OC | 39.2%
CC(C)=CCc1ccc(O)c(=O)cc1C(C)C | 13.6%
COc1ccc(C2CC(c3ccc(N(C)C)cc3)=NN2c2ccc(S(N)(=O)=O)cc2)cc1 (stereo unspecified) | 73.7%
Nc1ncn([C@@H]2O[C@H](CO)[C@@H](O)[C@H]2O)c(=O)n1 | 48%
Oc1[nH]c2ccc(Cl)cc2c1/C=c1/ccc2c(c1)N=C(c1cccs1)N=2 | 48.5%
CCOC(=O)CNC(=O)CCCCSc1ncnc2nc[nH]c12 | 81.2%
N=c1c2c(-c3ccccc3)c(-c3ccccc3)n(Cc3ccccc3)c2ncn1CCCO | -24.9% (active)

The compounds below were run on M14 melanoma in the same assay as above. Conditions: 10 µM.

Compound | growth
Cc1cc(C)c(CCc2cc(C)c(C)cc2C)cc1C | 111%
O=C1OCC2=C1C(c1ccc(Cl)c(Cl)c1)c1cc3c(cc1N2CCO)OCCO3 (stereo unspecified) | 12.4%
c1ccc2c(c1)oc1c3c(ccc12)NCCC3 | 109%
O=C(CNC(=O)OCc1ccccc1)NCC(=O)Oc1ccc([N+](=O)[O-])cc1 | 89.5%
COC(=O)c1c(-c2ccccc2)csc1NC(=O)c1c(-c2ccccc2)noc1C | 52.3%
COc1cc(CNc2ccccc2C(=O)N2CCN(C(=O)c3cc(-c4cc(OC)c(OC)c(OC)c4)n4nc(-c5ccccc5)cc4n3)CC2)cc(OC)c1OC | 33%
CN1CCCNc2c(c(=O)c2=O)NCCCN(C)CCCNc2c(c(=O)c2=O)NCCCN(C)CCCNc2c(c(=O)c2=O)NCCCN(C)CCCNc2c(c(=O)c2=O)NCCCN(C)CCCNc2c(c(=O)c2=O)NCCCN(C)CCCNc2c(c(=O)c2=O)NCCCN(C)CCCNc2c(c(=O)c2=O)NCCC1 | 61.1%
COc1ccc2c(c1)C(=O)c1c-2c(OCCN2CCCCC2)nc2ccc(OC)cc12 | 22.9%
CCCCCCCCCCCCCCCCCC(=O)OCCCCCCC | 108%
COc1cc([C@@H]2c3cc4c(cc3C(Br)[C@H]3COC(=O)[C@H]23)OCO4)cc(OC)c1OC (stereo partly specified) | -8.65% (active)
COc1ccc(Cn2c(C(N)=O)cc3c2-c2nc(N)ncc2CCC3)cc1 | 96.7%
CN(C)CCOc1nc2ccccc2c2c1-c1ccc(Cl)cc1C2=O | -83.4% (active)
CO/N=C(/C(=O)NC1C(=O)N2C(C(=O)O)=C(COC(N)=O)CSC12)c1ccco1 (stereo unspecified) | 102%
O=C(O)C(SC(C(=O)O)c1ccccc1)c1ccccc1 (stereo unspecified) | 109%
CC(=O)c1cc(Cl)ccc1O | 106%
O=C(NN1C(=O)CSC1c1ccc(Cl)cc1)c1cccnc1 (stereo unspecified) | 84.1%
N=C1c2nc3n(c2C(=O)c2nc4n(c21)CCCC4)CCCC3 | -95.6% (active)
CCc1ccc2c(c1)N(CCO)C1=C(C(=O)OC1)C2c1ccccc1 (stereo unspecified) | 78.9%
CC1CC(=O)OC(C)C1 (stereo unspecified) | 100%
Oc1[nH]c2ccc(Cl)cc2c1/C=c1/ccc2c(c1)N=C(c1cc(F)cc(F)c1)N=2 | 68.5%

Compound | growth
CCN(CC)CCN1CC(=O)Nc2cc(Cl)ccc21 | 93.9%
CN(C)CCS(=O)(=O)CCN(C)C | 96.7%
FC(F)(F)c1ccc2nc(-c3nc(-c4ccccc4)n4ccccc34)[nH]c2c1 | 96%
COc1cccc(C2C3=C(COC3=O)N(CCO)c3cc(OC)ccc32)c1 (stereo unspecified) | 6.29% (active)
O=C(O)CN1C(=O)c2cccc3cccc(c23)C1=O | 99.6%
Nc1ccn(C2CC(O)C(CO)O2)c(=O)n1 (stereo unspecified) | 106%
CCn1cc(C(=O)O)c(=O)c2cnc(N3CCCC3)nc21 | 96.9%
O=c1cc(-c2ccccc2)[nH]n1-c1nc2ccccc2[nH]1 | 41.8%
Cc1ccc(NC(=O)CSc2nc3ccccc3c(=O)n2CCc2ccccc2)c(C(=O)O)c1 | 97.8%
COc1ccc(NC(=O)CSc2nc3ccccc3c(=O)n2CCc2ccccc2)cc1 | 75.3%
C[N+](C)(C)c1ncnc2nc[nH]c12 | 93.8%
O=C1OCC2=C1C(c1cccc(Br)c1)c1cc3c(cc1N2CCO)CCC3 (stereo unspecified) | 12.8%
O=c1c2ccccc2nc(SCCN2CCCCC2)n1CCc1ccccc1 | 103%
COc1cc(NC(=O)CSc2nc3ccccc3c(=O)n2CCc2ccccc2)cc(OC)c1OC | 41.9%
CC(C)=CCc1ccc(O)c(=O)cc1C(C)C | -16.8% (active)
COc1ccc(C2CC(c3ccc(N(C)C)cc3)=NN2c2ccc(S(N)(=O)=O)cc2)cc1 (stereo unspecified) | 69.2%
Nc1ncn([C@@H]2O[C@H](CO)[C@@H](O)[C@H]2O)c(=O)n1 | 19.7%
Oc1[nH]c2ccc(Cl)cc2c1/C=c1/ccc2c(c1)N=C(c1cccs1)N=2 | 77.1%
CCOC(=O)CNC(=O)CCCCSc1ncnc2nc[nH]c12 | 100%
N=c1c2c(-c3ccccc3)c(-c3ccccc3)n(Cc3ccccc3)c2ncn1CCCO | 43.4%
